PubChem BioAssay (NCATS)
Inconclusive results are not listed. Unless noted, calls follow the shape of the full dose curve.

Biological target: Glucocorticoid receptor (Homo sapiens) (UniProt P04150)
Assay: GR-EFC Redistribution (AID 451); also: potency is read from the fitted curve at half-maximal effect
Conditions: CHO-K1 GR-EFC translocation, beta-gal luminescence, 2 h
Outline: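 CHO-K1 cells expressing nuclear EA and GR-ED fragments of b-gal; compounds titrated up to 46 uM final, 2 h at 37 C. GR nuclear translocation read as complemented b-gal luminescence after 1 h RT detection.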

Glucocorticoid receptor (Homo sapiens), sequence (P04150 whole entry, looked up): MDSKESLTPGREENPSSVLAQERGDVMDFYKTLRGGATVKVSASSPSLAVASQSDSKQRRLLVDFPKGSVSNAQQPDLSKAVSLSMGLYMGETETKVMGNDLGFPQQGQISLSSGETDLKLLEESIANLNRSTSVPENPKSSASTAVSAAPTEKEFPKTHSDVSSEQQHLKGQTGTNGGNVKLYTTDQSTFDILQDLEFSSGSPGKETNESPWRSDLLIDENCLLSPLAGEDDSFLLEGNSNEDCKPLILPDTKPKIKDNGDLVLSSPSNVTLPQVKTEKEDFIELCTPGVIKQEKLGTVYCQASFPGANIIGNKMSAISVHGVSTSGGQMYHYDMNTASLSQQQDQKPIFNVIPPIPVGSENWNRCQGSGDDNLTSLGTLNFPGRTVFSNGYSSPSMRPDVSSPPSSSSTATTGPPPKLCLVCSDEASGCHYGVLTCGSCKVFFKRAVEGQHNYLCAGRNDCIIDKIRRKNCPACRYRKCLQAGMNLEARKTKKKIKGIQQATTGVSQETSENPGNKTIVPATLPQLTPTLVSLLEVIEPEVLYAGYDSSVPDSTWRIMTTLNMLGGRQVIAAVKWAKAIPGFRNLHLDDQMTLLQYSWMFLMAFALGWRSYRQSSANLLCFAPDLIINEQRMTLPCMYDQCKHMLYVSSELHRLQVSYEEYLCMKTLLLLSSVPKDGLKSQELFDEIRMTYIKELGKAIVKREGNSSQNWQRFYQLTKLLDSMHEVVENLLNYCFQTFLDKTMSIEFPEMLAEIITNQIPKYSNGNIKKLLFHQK

Potency, inactive:
Cc1noc(C)c1-c1nccc(NCc2ccccc2)n1 > 46 µM, c1ccc(CNc2cc(-c3ccoc3)ncn2)cc1 > 46 µM, CN(Cc1ccco1)c1cc(-c2cccnc2)ncn1 > 46 µM, c1cncc(CNc2cc(-c3ccoc3)ncn2)c1 > 46 µM, CC(=O)NCCNc1nc(-c2c(C)noc2C)nc2ccccc12 > 46 µM, CC(=O)NCCNc1ccnc(-c2ccccc2C)n1 > 46 µM, Cc1cnc(CNc2ccnc(-c3cccc(NS(C)(=O)=O)c3)n2)cn1 > 46 µM, CS(=O)(=O)Nc1cccc(-c2cc(NCc3ccccc3)ncn2)c1 > 46 µM, CCNc1ncc2nc(-c3cccc(C#N)c3)c(=O)n(CCC#N)c2n1 > 46 µM, c1ccc(CNc2nc(-c3ccoc3)nc3ccccc23)cc1 > 46 µM, COc1ccc(CNc2ccnc(-c3cccnc3)n2)c(OC)c1 > 46 µM, COCCn1c(=O)c(-c2cccc(F)c2)nc2cncnc21 > 46 µM, CN(Cc1ccco1)c1ccnc(-c2cccnc2)n1 > 46 µM, O=c1c(-c2cccc(Cl)c2)nc2cncnc2n1Cc1ccccc1 > 46 µM, CS(=O)(=O)Nc1cccc(-c2cncnc2Nc2ccccc2)c1 > 46 µM, COc1ccc(CNc2ncncc2-c2ccc(N(C)C)cc2)c(OC)c1 > 46 µM, COc1cccc(Cn2c(=O)c(-c3cccc(C#N)c3)nc3cnc(OC)nc32)c1 > 46 µM, O=c1c(-c2cccs2)nc2cncnc2n1-c1ccccc1 > 46 µM, Cn1cc(-c2nc3cncnc3n(C3CC3)c2=O)c2ccccc21 > 46 µM, Clc1ccccc1-c1nccc(NCCN2CCOCC2)n1 > 46 µM, COc1cccc(-c2cncnc2NCc2cnc(C)cn2)c1 > 46 µM, c1ccc(Nc2ncncc2-c2ccoc2)cc1 > 46 µM, CN(C)C(=O)c1ccc(-c2nccc(-n3ccnc3)n2)cc1 > 46 µM, COc1cccc(-c2cncnc2NCc2cccs2)c1 > 46 µM, COc1ccc2[nH]cc(CCNc3ncncc3-c3cccnc3)c2c1 > 46 µM, COc1ccccc1-c1cc(Nc2ccn[nH]2)ncn1 > 46 µM, COc1ccccc1-c1cncnc1NCc1cccs1 > 46 µM, N#Cc1ccccc1-c1ccc2ncnc(NCCN3CCOCC3)c2c1 > 46 µM, CN(Cc1ccco1)c1ncncc1-c1cccnc1 > 46 µM, COc1ccc2[nH]cc(CCNc3ccnc(-c4ccc5c(c4)OCO5)n3)c2c1 > 46 µM, Cc1ccccc1-c1cc(NCc2cccnc2)ncn1 > 46 µM, CCNc1ncc2nc(-c3cccs3)c(=O)n(-c3ccccc3)c2n1 > 46 µM, COCCNc1nc(-c2c(C)noc2C)nc2ccccc12 > 46 µM, COc1ccccc1-c1nc(N(C)Cc2ccco2)c2ccccc2n1 > 46 µM, COc1ccccc1-c1cncnc1NCc1ccccc1 > 46 µM, COc1ccccc1-c1nc(NCCN2CCOCC2)c2ccccc2n1 > 46 µM, c1csc(CNc2nc(-c3ccoc3)nc3ccccc23)c1 > 46 µM, Cc1ccccc1-c1cc(N(C)Cc2ccco2)ncn1 > 46 µM, CN(C)C(=O)c1ccc(-c2ccc3ncnc(N4CCOCC4)c3c2)cc1 > 46 µM, CS(=O)(=O)Nc1cccc(-c2cncnc2-n2ccnc2)c1 > 46 µM

Biological target: Mitogen-activated protein kinase 10 (Mus musculus) (UniProt Q61831)
Assay: JNK3 AlphaScreen Assay (AID 530; active = well fitted curve in either direction with a large enough effect, not every such curve was filed as active;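 also: kinase came from lysate of stimulated human HepG2 cells; signal reports phosphorylation of biotinylated GST-cJun 1-79 at Ser73 with 10 µM ATP; % is scaled to controls: 0 for no effect and ±100 for the full control effect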)
Conditions: JNK3 lysate, c-Jun phosphorylation; series mostly up to 57.1 µM; activity change, negative = inhibition: at the top concentration
Outline: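 qHTS format: compounds tested as titrations against IL-1beta/TNF-alpha-activated HepG2 lysate JNK3 with biotin-GST-cJun substrate and 10 uM ATP at room temperature. Loss of anti-phospho-cJun AlphaScreen signal indicates inhibition.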

Activity change, negative = inhibition, inactive:
Cc1noc(C)c1-c1nccc(NCc2ccccc2)n1 1.19%, c1ccc(CNc2cc(-c3ccoc3)ncn2)cc1 -14.5%, CN(Cc1ccco1)c1cc(-c2cccnc2)ncn1 -2.76%, c1cncc(CNc2cc(-c3ccoc3)ncn2)c1 -6.11%, CC(=O)NCCNc1nc(-c2c(C)noc2C)nc2ccccc12 2.93%, CC(=O)NCCNc1ccnc(-c2ccccc2C)n1 -5.88%, Cc1cnc(CNc2ccnc(-c3cccc(NS(C)(=O)=O)c3)n2)cn1 18%, CS(=O)(=O)Nc1cccc(-c2cc(NCc3ccccc3)ncn2)c1 1.82%, CCNc1ncc2nc(-c3cccc(C#N)c3)c(=O)n(CCC#N)c2n1 -0.358%, c1ccc(CNc2nc(-c3ccoc3)nc3ccccc23)cc1 -4.62%, COCCn1c(=O)c(-c2cccc(F)c2)nc2cncnc21 19.3%, CN(Cc1ccco1)c1ccnc(-c2cccnc2)n1 -6.07%, O=c1c(-c2cccc(Cl)c2)nc2cncnc2n1Cc1ccccc1 -15.5%, CS(=O)(=O)Nc1cccc(-c2cncnc2Nc2ccccc2)c1 -1.66%, COc1ccc(CNc2ncncc2-c2ccc(N(C)C)cc2)c(OC)c1 -26.1%, COc1cccc(Cn2c(=O)c(-c3cccc(C#N)c3)nc3cnc(OC)nc32)c1 1.08%, O=c1c(-c2cccs2)nc2cncnc2n1-c1ccccc1 -2.88%, Cn1cc(-c2nc3cncnc3n(C3CC3)c2=O)c2ccccc21 5.78%, Clc1ccccc1-c1nccc(NCCN2CCOCC2)n1 -12.4%, COc1cccc(-c2cncnc2NCc2cnc(C)cn2)c1 -0.325%, c1ccc(Nc2ncncc2-c2ccoc2)cc1 -8.51%, CN(C)C(=O)c1ccc(-c2nccc(-n3ccnc3)n2)cc1 -6.4%, COc1cccc(-c2cncnc2NCc2cccs2)c1 3.43%, COc1ccc2[nH]cc(CCNc3ncncc3-c3cccnc3)c2c1 -16.1%, COc1ccccc1-c1cc(Nc2ccn[nH]2)ncn1 -3.94%, COc1ccccc1-c1cncnc1NCc1cccs1 4.66%, N#Cc1ccccc1-c1ccc2ncnc(NCCN3CCOCC3)c2c1 3.35%, CN(Cc1ccco1)c1ncncc1-c1cccnc1 3.91%, COc1ccc2[nH]cc(CCNc3ccnc(-c4ccc5c(c4)OCO5)n3)c2c1 -14.7%, Cc1ccccc1-c1cc(NCc2cccnc2)ncn1 3.08%, CCNc1ncc2nc(-c3cccs3)c(=O)n(-c3ccccc3)c2n1 11%, COCCNc1nc(-c2c(C)noc2C)nc2ccccc12 0.337%, COc1ccccc1-c1nc(N(C)Cc2ccco2)c2ccccc2n1 -11.7%, COc1ccccc1-c1cncnc1NCc1ccccc1 0.58%, COc1ccccc1-c1nc(NCCN2CCOCC2)c2ccccc2n1 -0.67%, c1csc(CNc2nc(-c3ccoc3)nc3ccccc23)c1 -9.31%, Cc1ccccc1-c1cc(N(C)Cc2ccco2)ncn1 11.1%, CN(C)C(=O)c1ccc(-c2ccc3ncnc(N4CCOCC4)c3c2)cc1 -9.83%, CS(=O)(=O)Nc1cccc(-c2cncnc2-n2ccnc2)c1 1.53%
